Test results: PubChem BioAssay (NCATS)
Records with an inconclusive call do not appear. Calls of active or inactive are those of the source. Calls follow the shape of the dose curve; as a rule, active = well fitted curve in the direction sought with a large enough effect; inconclusive = small, poorly fitted or top-dose-only effect, or another doubt; inactive = no such curve, though single readings can be large; an effect the other way counts as inactive or inconclusive.

Columns and labels:
[1] = target: Rap guanine nucleotide exchange factor 3 (Homo sapiens) (UniProt O95398); test: Confirmatory qHTS for agonist of cAMP-regulated guanine nucleotide exchange factor 3 (EPAC1) (AID 1645881);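 also: EPAC1 catalysed release of BODIPY-GDP from Rap1B seen as fluorescence loss; 100% = effect of cAMP agonist control; nearly all actives have a fitted effect of over 75% in size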
[2] = target: Rap guanine nucleotide exchange factor 4 (Homo sapiens) (UniProt Q8WZA2); test: Confirmatory qHTS for agonist of cAMP-regulated guanine nucleotide exchange factor 4 (EPAC2) (AID 1645884);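 also: nucleotide exchange releases bodipy-GDP from Rap1 and this lowers its fluorescence; % is scaled to controls: 0 for no effect and ±100 for the full control effect; nearly all actives have a fitted effect of over 65% in size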
[3] = target: Rap guanine nucleotide exchange factor 4 (Homo sapiens) (UniProt Q8WZA2); test: Confirmatory qHTS for antagonist of cAMP-regulated guanine nucleotide exchange factor 4 (EPAC2) (AID 1645885); also: nearly all actives have a fitted effect of over 25% in size; as to activity change, negative = inhibition: % is scaled to controls: 0 for no effect and ±100 for the full control effect
[4] = target: Rap guanine nucleotide exchange factor 3 (Homo sapiens) (UniProt O95398); test: Counterscreen qHTS for antagonist of cAMP-regulated guanine nucleotide exchange factor 3 (EPAC1) (AID 1645888);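 also: fluorescence loss as bound BODIPY-GDP is released from Rap1B; % of control where 0% means no effect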
How it was run: (§1)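 Measured: fluorescence of BODIPY-GDP bound to Rap1B, which falls as exchange proceeds. Conditions include 50 uM competing GDP, 5 and 30 min reads, and a later cAMP challenge for antagonist detection.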

[5] = target: Rap guanine nucleotide exchange factor 3 (Homo sapiens) (UniProt O95398); test: Counterscreen qHTS for agonist of cAMP-regulated guanine nucleotide exchange factor 3 (EPAC1) (AID 1645889); also: % of control where 0% means no effect; nearly all actives have a fitted effect of over 40% in size
How it was run: as §1

Chain of Rap guanine nucleotide exchange factor 3 (Homo sapiens) (O95398 whole entry, looked up): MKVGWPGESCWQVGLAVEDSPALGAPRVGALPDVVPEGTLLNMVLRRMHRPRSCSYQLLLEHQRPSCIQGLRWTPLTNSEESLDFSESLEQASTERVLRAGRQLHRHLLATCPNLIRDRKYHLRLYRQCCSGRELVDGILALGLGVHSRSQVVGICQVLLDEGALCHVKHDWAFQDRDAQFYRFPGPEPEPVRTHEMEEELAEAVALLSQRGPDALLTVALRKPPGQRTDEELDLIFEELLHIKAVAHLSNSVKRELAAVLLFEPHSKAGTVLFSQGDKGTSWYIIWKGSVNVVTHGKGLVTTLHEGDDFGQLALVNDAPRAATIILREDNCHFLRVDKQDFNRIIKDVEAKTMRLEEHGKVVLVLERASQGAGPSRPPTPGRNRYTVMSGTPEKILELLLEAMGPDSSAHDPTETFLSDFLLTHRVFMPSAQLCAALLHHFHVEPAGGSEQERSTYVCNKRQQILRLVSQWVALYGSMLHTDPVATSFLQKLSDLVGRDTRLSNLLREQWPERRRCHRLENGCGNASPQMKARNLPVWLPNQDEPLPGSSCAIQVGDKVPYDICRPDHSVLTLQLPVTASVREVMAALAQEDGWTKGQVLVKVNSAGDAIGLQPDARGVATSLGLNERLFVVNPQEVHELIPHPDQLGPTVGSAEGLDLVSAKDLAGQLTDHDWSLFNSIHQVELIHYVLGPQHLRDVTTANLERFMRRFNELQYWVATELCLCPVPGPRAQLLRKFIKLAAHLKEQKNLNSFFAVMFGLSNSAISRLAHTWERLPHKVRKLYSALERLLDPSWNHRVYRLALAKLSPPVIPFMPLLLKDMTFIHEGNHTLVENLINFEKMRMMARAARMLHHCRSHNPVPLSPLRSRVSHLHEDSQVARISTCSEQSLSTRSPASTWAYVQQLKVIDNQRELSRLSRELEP
Chain of Rap guanine nucleotide exchange factor 4 (Homo sapiens) (Q8WZA2 whole entry, looked up): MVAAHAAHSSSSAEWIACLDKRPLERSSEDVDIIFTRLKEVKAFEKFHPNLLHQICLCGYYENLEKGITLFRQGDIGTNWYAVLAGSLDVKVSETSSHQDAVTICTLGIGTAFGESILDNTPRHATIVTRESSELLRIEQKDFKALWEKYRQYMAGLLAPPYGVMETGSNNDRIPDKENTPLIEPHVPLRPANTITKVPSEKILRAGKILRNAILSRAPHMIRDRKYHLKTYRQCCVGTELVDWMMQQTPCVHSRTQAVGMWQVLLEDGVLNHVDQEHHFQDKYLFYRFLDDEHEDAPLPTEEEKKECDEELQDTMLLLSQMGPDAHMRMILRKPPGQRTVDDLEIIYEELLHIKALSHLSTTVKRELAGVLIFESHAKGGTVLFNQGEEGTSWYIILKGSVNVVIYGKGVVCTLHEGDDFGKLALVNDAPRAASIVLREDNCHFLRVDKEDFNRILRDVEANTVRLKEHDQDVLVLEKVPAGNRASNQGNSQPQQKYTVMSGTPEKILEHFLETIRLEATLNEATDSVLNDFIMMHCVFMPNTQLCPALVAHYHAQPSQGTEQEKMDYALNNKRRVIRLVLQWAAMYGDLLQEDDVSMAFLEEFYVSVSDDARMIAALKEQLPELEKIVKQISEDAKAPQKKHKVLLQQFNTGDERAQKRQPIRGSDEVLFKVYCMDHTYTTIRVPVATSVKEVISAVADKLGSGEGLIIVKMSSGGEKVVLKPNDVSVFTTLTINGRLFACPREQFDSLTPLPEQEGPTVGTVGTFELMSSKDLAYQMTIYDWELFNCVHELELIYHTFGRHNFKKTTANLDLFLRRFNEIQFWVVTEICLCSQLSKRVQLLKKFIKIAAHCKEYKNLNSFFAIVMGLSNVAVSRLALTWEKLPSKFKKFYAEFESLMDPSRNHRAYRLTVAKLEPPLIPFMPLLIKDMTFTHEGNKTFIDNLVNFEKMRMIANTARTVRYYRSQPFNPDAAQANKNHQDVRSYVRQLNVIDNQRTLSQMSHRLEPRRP

Cc1nn(-c2ccc(F)cc2)c(-n2cccc2)c1C(=O)N1CCN(c2ccc(F)cc2)CC1
inactive: Potency [1] | Potency [2] | outcome [3] inactive [at 12.7 µM] | Potency [4] | Potency [5]

COc1ccc(C2CC(=O)C3=C(C2)NC(C)=C(C#N)C3c2ccc(N(C)C)cc2)cc1 (stereo not given)
inactive: Potency [1] | activation [2] 6.82% [at 17.1 µM, percent relative to cAMP agonist control] | Potency [3] | activity change, negative = inhibition [4] 0.0712% [at 30.8 µM] | activation [5] 20% [at 30.8 µM]

Cc1ccc(C(=O)OCC(=O)c2ccc(CC(=O)N3CCOCC3)s2)c(C)c1
inactive: Potency [1] | Potency [2] | Potency [3] | Potency [4] | Potency [5]

COc1ccc(/C=N/NC(=O)c2cc(C(C)(C)C)[nH]n2)cc1COc1ccc(F)cc1F
inactive: Potency [1] | activation [2] 3.4% [at 17.1 µM, percent relative to cAMP agonist control] | Potency [3] | activity change, negative = inhibition [4] -14.1% [at 30.8 µM] | activation [5] 19.8% [at 30.8 µM]

COc1cccc(OCc2cc(/C=N/Nc3ccc(C(=O)O)cc3)ccc2OC)c1
inactive: Potency [1] | activation [2] 6.81% [at 17.1 µM, percent relative to cAMP agonist control] | Potency [3] | activity change, negative = inhibition [4] -4.72% [at 30.8 µM] | activation [5] 21.5% [at 30.8 µM]

COc1ccc(CCn2c(=N)c(C(=O)NC3CCCCC3)cc3c(=O)n4ccccc4nc32)cc1
inactive: Potency [1] | Potency [2] | Potency [3] | Potency [4] | Potency [5]

O=C(Nc1nc(-c2cc(F)ccc2F)cs1)C1=COCCO1
inactive: Potency [1] | Potency [2] | Potency [3] | Potency [4] | Potency [5]

Cc1c2cn[nH]c(=O)c2c(C)n1-c1ccccc1
inactive: Potency [1] | Potency [2] | Potency [3] | Potency [4] | Potency [5]

Cc1ccc(OCC(=O)Nc2ccc(N3CCCC3)cc2)cc1C
inactive: Potency [1] | Potency [2] | Potency [3] | Potency [4] | Potency [5]

CC1=C(C(=O)OC2CCCCCC2)C(c2c(Cl)cccc2Cl)CC(=O)N1 (stereo not given)
inactive: Potency [1] | Potency [2] | Potency [3] | Potency [4] | Potency [5]

Cc1ccc(CN(C(=O)COc2cccc([N+](=O)[O-])c2)c2ccccn2)cc1
inactive: Potency [1] | Potency [2] | outcome [3] inactive [at 12.7 µM] | Potency [4] | Potency [5]

N#C/C(=C/c1cccn1-c1cccc(C(=O)O)c1)c1ccc(F)cc1
inactive: Potency [1] | activation [2] -0.882% [at 17.1 µM, percent relative to cAMP agonist control] | Potency [3] | activity change, negative = inhibition [4] -6.54% [at 30.8 µM] | activation [5] 2.77% [at 30.8 µM]

CC1(Cc2ccc(OC(F)(F)F)cc2)C(=O)Nc2ccc(OC(F)(F)F)cc21 (stereo not given)
inactive: Potency [1] | activation [2] -11.8% [at 17.1 µM, percent relative to cAMP agonist control] | Potency [3] | activity change, negative = inhibition [4] -17.3% [at 30.8 µM] | activation [5] 35.9% [at 30.8 µM]

CCO[C@@H]1OC(C(=O)N2CCN(Cc3ccc4c(c3)OCO4)CC2)=C[C@H](C2CCCCC2)[C@H]1CCCO
inactive: Potency [1] | Potency [2] | Potency [3] | Potency [4] | Potency [5]

COCCn1c(SCC(=O)c2c(C)[nH]c3ccccc23)nc2cc(C(=O)NC(C)C)ccc2c1=O
inactive: Potency [1] | Potency [2] | Potency [3] | Potency [4] | Potency [5]

CS(=O)(=O)c1ccc(C(=O)OCc2nnc(-c3ccccc3)o2)cc1[N+](=O)[O-]
inactive: Potency [1] | Potency [2] | Potency [3] | Potency [4] | Potency [5]

COc1ccc(N(CC(=O)NC2CCCCCCC2)S(=O)(=O)c2c(C)nn(C)c2C)cc1
inactive: Potency [1] | Potency [2] | Potency [3] | Potency [4] | Potency [5]

CCOc1cc(/C=C(/C#N)c2ccc(Cl)cc2)cc(Cl)c1OCC(=O)O
inactive: Potency [1] | activation [2] 3.22% [at 17.1 µM, percent relative to cAMP agonist control] | Potency [3] | activity change, negative = inhibition [4] -8.72% [at 30.8 µM] | activation [5] 10.8% [at 30.8 µM]

O=C(O)c1cc(-c2ccc(/C=C3/SC(=S)N(Cc4ccccc4)C3=O)o2)ccc1Cl
inactive: Potency [1] | activation [2] -8.48% [at 17.1 µM, percent relative to cAMP agonist control] | Potency [3] | activity change, negative = inhibition [4] -11.2% [at 30.8 µM] | activation [5] 7.37% [at 30.8 µM]

Cc1ccc(S(=O)(=O)N2[C@@H](c3ccc(C(C)(C)C)cc3)C(C(=O)O)=CC[C@H]2c2cccs2)cc1
inactive: Potency [1] | Potency [2] | Potency [3] | Potency [4] | Potency [5]
